Structures can show the parent of a compound that is named as a salt.
How the values were obtained:
Conditions in all cases: 20 µM
[1] = system: Salmonella enterica typhimurium; assay: growth AUC normalised to DMSO control (fraction of control); higher = less growth inhibition, active = hit call of the paper
How it was run: (§1)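 Pathogens were passaged twice under anaerobic conditions, then inoculated into pre-reduced mGAM plates at a starting OD578 of 0.01, with compound at 20 μM and 1% DMSO, and sealed with breathable membranes. For Haemophilus parainfluenzae, the medium was supplemented with hemin and NAD. OD578 was read every hour for 24 h in three biological replicates. Growth-curve AUC was calculated by the trapezoidal rule up to the exponential-to-stationary transition and normalised to DMSO controls on the same plate.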

Shigella flexneri = assay: as above
How it was run: as §1

Vibrio cholerae = assay: as above
How it was run: as §1

[2] = system: Yersinia pseudotuberculosis; assay: as above
How it was run: as §1

P. vulgatus RND KO = assay: growth AUC normalised to DMSO control (median) (fraction of control); higher = less growth inhibition, active = hit call of the paper
How it was run: (§2)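 Strains were passaged twice overnight without oxygen, then grown in mGAM in 96-well plates with each approved-drug library compound at 20 μM and 1% DMSO, starting at OD578 0.01. OD578 was read hourly for 24 h inside an anaerobic incubator. Curves were truncated at entry into stationary phase, and the trapezoidal-rule area under the curve was normalised to same-plate vehicle wells. The value is the median across three biological replicates.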

P. vulgatus WT = assay: as above
How it was run: as §2

[3] = system: S. enterica typhimurium WT; assay: as above
How it was run: as §2

[4] = system: S. enterica typhimurium tolC KO; assay: as above
How it was run: as §2

Measured: growth AUC normalised to DMSO control
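Wherever growth AUC normalised to DMSO control (median) is given: active when median AUC fell below 0.1.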

CNC(C)CCC=C(C)C (configuration not stated) [Isometheptene mucate]
inactive: [1] 0.988 | Shigella flexneri 0.995 | Vibrio cholerae 1.01 | [2] 1 | P. vulgatus RND KO 1.01 | P. vulgatus WT 1.02 | [3] 1.01 | [4] 1

CC(C)C(=O)c1c(C(C)C)nn2ccccc12 [Ibudilast]
inactive: [1] 1.01 | Shigella flexneri 1.01 | Vibrio cholerae 1.05 | [2] 0.994 | P. vulgatus RND KO 0.949 | P. vulgatus WT 0.956 | [3] 1 | [4] 0.33

CN1CCCC(CC2c3ccccc3Sc3ccccc32)C1 (configuration not stated) [Metixene hydrochloride]
inactive: [1] 0.987 | Shigella flexneri 1 | Vibrio cholerae 0.944 | [2] 1 | P. vulgatus RND KO 0.774 | P. vulgatus WT 0.704 | [3] 1.01 | [4] 0.923

COc1ccc(OC)c(C(O)CNC(=O)CN)c1 (configuration not stated) [Midodrine hydrochloride]
inactive: [1] 0.992 | Shigella flexneri 0.99 | Vibrio cholerae 1.02 | [2] 1.02 | P. vulgatus RND KO 1.02 | P. vulgatus WT 1.02 | [3] 1.02 | [4] 1

CN(C)CC/C=C1/c2ccccc2Sc2ccc(Cl)cc21 [Chlorprothixene hydrochloride]
inactive: [1] 0.997 | Shigella flexneri 0.988 | [2] 0.996 | P. vulgatus RND KO 0.904 | P. vulgatus WT 0.887 | [3] 0.999 | [4] 0.912
active: Vibrio cholerae 0.817

COc1cc(OC)c(C(=O)CCCN2CCCC2)c(OC)c1 [Buflomedil hydrochloride]
inactive: [1] 1 | Shigella flexneri 0.997 | Vibrio cholerae 0.997 | [2] 1.01 | P. vulgatus RND KO 0.997 | P. vulgatus WT 0.994 | [3] 0.995 | [4] 1

CO[C@H]1C[C@H](O[C@H]2[C@H](C)[C@@H](O[C@@H]3O[C@H](C)C[C@H](N(C)C)[C@H]3OC(C)=O)[C@@H](C)C[C@@]3(CO3)C(=O)[C@H](C)[C@@H](OC(C)=O)[C@@H](C)[C@@H](C)OC(=O)[C@@H]2C)O[C@@H](C)[C@@H]1OC(C)=O [Troleandomycin]
inactive: [1] 0.998 | Shigella flexneri 1.01 | Vibrio cholerae 0.882 | [2] 0.999 | [3] 0.988 | [4] 0.207
active: P. vulgatus RND KO 0.0116 | P. vulgatus WT 0.00916

CC(CN(C)C)C(C)(O)Cc1ccc(Cl)cc1 (configuration not stated) [Clobutinol hydrochloride]
inactive: [1] 0.999 | Shigella flexneri 0.98 | Vibrio cholerae 0.987 | [2] 0.993 | P. vulgatus RND KO 0.999 | P. vulgatus WT 1.03 | [3] 1.01 | [4] 0.994

COc1ccc2c3c1O[C@H]1C[C@@H](O)C=C[C@@]31CCN(C)C2 [Galanthamine hydrobromide]
inactive: [1] 0.995 | Shigella flexneri 0.95 | Vibrio cholerae 0.986 | [2] 1.02 | P. vulgatus RND KO 0.998 | P. vulgatus WT 1 | [3] 1 | [4] 0.995

Nc1nc(=O)n([C@@H]2CS[C@H](CO)O2)cc1F [(-) Emtricitabine]
inactive: [1] 0.995 | Shigella flexneri 0.961 | Vibrio cholerae 0.993 | [2] 0.981 | P. vulgatus RND KO 0.983 | P. vulgatus WT 0.986 | [3] 0.998 | [4] 0.993

CCC(=O)O[C@]1(C(=O)CCl)[C@@H](C)C[C@H]2[C@@H]3CCC4=CC(=O)C=C[C@]4(C)[C@@]3(F)[C@@H](O)C[C@@]21C [Clobetasol propionate]
inactive: [1] 1.01 | Shigella flexneri 1.04 | Vibrio cholerae 1.02 | [2] 1.01 | P. vulgatus RND KO 1.02 | P. vulgatus WT 1.05 | [3] 1 | [4] 0.927

Nc1ccc(S(=O)(=O)Nc2ncccn2)cc1 [Sulfadiazine]
inactive: [1] 0.989 | Shigella flexneri 0.974 | Vibrio cholerae 1 | [2] 0.987 | P. vulgatus RND KO 0.996 | P. vulgatus WT 0.995 | [3] 0.986 | [4] 1

O=C(O)CCC(=O)Nc1ccc(S(=O)(=O)Nc2nccs2)cc1 [Succinylsulfathiazole]
inactive: [1] 1 | Shigella flexneri 0.997 | Vibrio cholerae 0.999 | [2] 1 | P. vulgatus RND KO 1 | P. vulgatus WT 1.05 | [3] 1 | [4] 0.994

CCCN(CCC)CCc1cccc2c1CC(=O)N2 [Ropinirole hydrochloride]
inactive: [1] 0.997 | Shigella flexneri 1.02 | Vibrio cholerae 0.976 | [2] 0.985 | P. vulgatus RND KO 1.03 | P. vulgatus WT 1.04 | [3] 1 | [4] 0.988

N=C(N)NC(=O)c1nc(Cl)c(N)nc1N [Amiloride hydrochloride dihydrate]
inactive: [1] 1.01 | Shigella flexneri 1.01 | Vibrio cholerae 1.04 | [2] 1.02 | P. vulgatus RND KO 1.03 | P. vulgatus WT 1.04 | [3] 0.982 | [4] 0.996

CC(=O)N[C@@H](CS)C(=O)O [Acetylcysteine]
inactive: [1] 1.03 | Shigella flexneri 1.06 | Vibrio cholerae 1.05 | [2] 1.04 | P. vulgatus RND KO 1.07 | P. vulgatus WT 1.06 | [3] 1.01 | [4] 0.991

CC(C)(C)NC[C@H](O)COc1ccccc1C1CCCC1 [Penbutolol sulfate]
inactive: [1] 1.01 | Shigella flexneri 1.02 | Vibrio cholerae 1 | [2] 1.02 | P. vulgatus RND KO 0.994 | P. vulgatus WT 1.01 | [3] 1 | [4] 0.947

CCOC(=O)C1=C(C)NC(C)=C(C(=O)OC)C1c1cccc(Cl)c1Cl (configuration not stated) [Felodipine]
inactive: [1] 0.987 | Shigella flexneri 1 | Vibrio cholerae 1 | [2] 0.883 | P. vulgatus RND KO 1.01 | P. vulgatus WT 1.03 | [3] 1 | [4] 1

CC(C)[N+](C)(CCOC(=O)C1c2ccccc2Oc2ccccc21)C(C)C [Propantheline bromide]
inactive: [1] 0.974 | Shigella flexneri 0.983 | Vibrio cholerae 0.967 | [2] 1 | P. vulgatus RND KO 0.966 | P. vulgatus WT 0.958 | [3] 1 | [4] 0.981

Cc1c(Cl)cccc1Nc1ccccc1C(=O)O [Tolfenamic acid]
inactive: [1] 1 | Shigella flexneri 0.961 | Vibrio cholerae 0.901 | [2] 0.963 | P. vulgatus RND KO 0.802 | P. vulgatus WT 0.803 | [3] 1.02 | [4] 0.992

COc1ccccc1OCC(O)CO (configuration not stated) [Guaifenesin]
inactive: [1] 0.998 | Shigella flexneri 1.02 | Vibrio cholerae 1.01 | [2] 0.992 | P. vulgatus RND KO 0.984 | P. vulgatus WT 0.987 | [3] 0.995 | [4] 0.99

CC[C@H]1OC(=O)[C@H](C)[C@@H](O[C@H]2C[C@@](C)(OC)[C@@H](O)[C@H](C)O2)[C@H](C)[C@@H](O[C@@H]2O[C@H](C)C[C@H](N(C)C)[C@H]2O)[C@](C)(O)C[C@@H](C)CN(C)[C@H](C)[C@@H](O)[C@]1(C)O [Azithromycin]
active: [1] 0.0316 | Shigella flexneri 0.0334 | Vibrio cholerae 0.0396 | [2] 0.0337 | P. vulgatus RND KO 0.0189 | P. vulgatus WT 0.0116 | [3] 0.0218 | [4] 0.00733

CC1CNc2c(cccc2S(=O)(=O)N[C@@H](CCCNC(=N)N)C(=O)N2CC[C@@H](C)C[C@@H]2C(=O)O)C1 (some centres not stated) [Argatroban]
inactive: [1] 1 | Shigella flexneri 1.03 | Vibrio cholerae 1 | [2] 1.02 | P. vulgatus RND KO 1.03 | P. vulgatus WT 1.06 | [3] 1.01 | [4] 0.996

CCc1c(C)[nH]c2c1C(=O)C(CN1CCOCC1)CC2 (configuration not stated) [Molindone hydrochloride]
inactive: [1] 1 | Shigella flexneri 1.02 | Vibrio cholerae 1.04 | [2] 1.01 | P. vulgatus RND KO 1.03 | P. vulgatus WT 1.05 | [3] 1.02 | [4] 1.01

OC(CCCN1CCCCC1)(c1ccccc1)c1ccccc1 [Diphenidol hydrochloride]
inactive: [1] 0.999 | Shigella flexneri 1 | Vibrio cholerae 1 | [2] 1.01 | P. vulgatus RND KO 1.04 | P. vulgatus WT 1.04 | [3] 1 | [4] 0.987

O=C(O)Cc1ccccc1Nc1c(Cl)cccc1Cl [Diclofenac sodium]
inactive: [1] 0.975 | Shigella flexneri 0.957 | Vibrio cholerae 0.973 | [2] 0.982 | P. vulgatus RND KO 0.95 | P. vulgatus WT 0.964 | [3] 1 | [4] 0.997

COc1c2occc2c(OC)c2c(=O)cc(C)oc12 [Khellin]
inactive: [1] 1 | Shigella flexneri 1.05 | Vibrio cholerae 0.983 | [2] 1.01 | P. vulgatus RND KO 1 | P. vulgatus WT 1.02 | [3] 1.02 | [4] 0.985

Cc1nc2n(c(=O)c1CCN1CCC(c3noc4cc(F)ccc34)CC1)CCCC2 [Risperidone]
inactive: [1] 1 | Shigella flexneri 0.997 | Vibrio cholerae 0.995 | [2] 1 | P. vulgatus RND KO 1.03 | P. vulgatus WT 1.03 | [3] 0.997 | [4] 0.993

Cc1nccn1CC1CCc2c(c3ccccc3n2C)C1=O (configuration not stated) [Ondansetron hydrochloride]
inactive: [1] 1.01 | Shigella flexneri 1.04 | Vibrio cholerae 1.01 | [2] 1 | P. vulgatus RND KO 1.01 | P. vulgatus WT 1.04 | [3] 1 | [4] 0.984

— the supplement of paper PMC12350171
